Data on 40 compounds can be found in ChEMBL document CHEMBL3433997, “St. Jude Leishmania screening dataset” (2016).

The experiment has as its target Glucose transporter (Leishmania mexicana) (UniProt O61059). Kind of experiment: ST_JUDE_LEISH: Cytotoxicity at 2uM final concentration against transgenic Leishmania Mexicana promastigotes LmGT2 that are glucose transport deficient and complemented with the L. Mexicana glucose transporter 2. Activity is measured by DNA content using SYBR green in vitro. Type of experiment: functional.
`O=C(CSc1nnc(-c2ccccc2Br)[nH]1)c1c[nH]c2ccccc12`: the inhibition (in general, the relative decrease from the control value, in per cent) was 1.98%.

Turning to `CN1CCC(N(Cc2ccc(N3CCN(Cc4c[nH]c5ccc(Cl)cc45)CC3)nc2)C2CC2)CC1`, the inhibition turned out to be 10.7%.

With `C[C@H]1CN(Cc2cccc(-c3cc(CNC(=O)c4cccc(CN5CCN(C/C=C/c6ccccc6)CC5)c4)ccc3F)c2)CCN1`, the inhibition was determined as 12.7%.

As for `Cc1ccc(C(=O)Nc2cccc(CN3CCCN(Cc4ccc(O)cc4)CC3)c2)s1`, the inhibition turned out to be 2.88%.

For `N#Cc1ccc(NC2(C(=O)N3CCN(c4cccc(Cl)c4)CC3)CC2)c2ccccc12`, the inhibition was found to be 0.86%.

As to `COc1cc(C(=O)NCCCN2CCN(c3cccc(Cl)c3)CC2)ccc1-c1nc2cc(Cl)c(F)cc2[nH]1`, the inhibition was 0.03%.

Turning to `O=C(/C=C/c1ccc(Cl)c(Cl)c1)N1CCC(CCN2CCC(c3c[nH]c4ccccc34)CC2)CC1`, the inhibition stood at 0.41%.

On to `S=C(NCCCCCN1CCC(c2c[nH]c3ccccc23)CC1)Nc1cccc(I)c1`, for which the inhibition was -1.76%.

`c1ccc(-c2cc(NCCCCNc3cc(-c4ccccc4)nc4ccccc34)c3ccccc3n2)cc1`: the inhibition turned out to be 6.81%.

For `CN(C)c1ccc(CN2CCCCC(NC(=O)c3cc(-c4ccccc4F)cs3)C2)cc1` (stereo not given), the inhibition was -7.76%.

As for `COc1ccc(Nc2nc(NC3CCN(Cc4ccccc4)CC3)cc(-c3ccncc3)n2)cc1`, the inhibition was 0.86%.

Consider `Cc1cc(C)c2oc(-c3cccc(NC(=O)c4ccc([N+](=O)[O-])o4)c3C)nc2c1`, for which the inhibition worked out at 1.45%.

In the case of `Cn1cncc1C(=O)Nc1ccc(-c2cccc(-c3nc4cc(F)ccc4[nH]3)c2)cc1`, the inhibition was 4.7%.

Consider `FC(F)(F)c1ccc2[nH]c(-c3cccc(-c4cccc(CNCC5CCCO5)c4)c3)nc2c1` (stereo not given), for which the inhibition stood at 3.26%.

For `CC(=O)Nc1nnc(SCc2c(C)cc(C(C)(C)C)cc2C)s1`, the inhibition is 1.06%.

Regarding `O=C(Nc1ccc(Cn2ncc(N3CCCNCC3)c(Cl)c2=O)cc1)Nc1cccc(Oc2ccccc2)c1`, the inhibition was determined as 1.79%.

As to `O=C([C@H]1CCCCN1c1ccc([N+](=O)[O-])c2ccccc12)N1CCN(c2ncccn2)CC1`, the inhibition worked out at 2.64%.

In the case of `O=C(NC(Nc1ccc([N+](=O)[O-])cc1)C(Cl)(Cl)Cl)c1ccc(Cl)cc1` (stereo not given), the inhibition is -2.78%.

Turning to `CN1CCN(CC(=O)Nc2ccc(-c3ccc(-c4nc5cc(C(F)(F)F)ccc5[nH]4)s3)cc2)CC1`, the inhibition is 1.13%.

For the compound `CCc1cc(CNC2CCN(CCc3c(F)cnc4ccc(OC)nc34)CC2)cc2c1OCCO2`, the inhibition was 19.9%.

For `CCN(CC)S(=O)(=O)c1ccc(Cl)c(C(=O)Nc2ccc3nc(C)sc3c2)c1`, the inhibition is -1.58%.

For `COc1cc(OC)cc(C(=O)Nc2cccc(-c3cn4ccc(C)cc4n3)c2)c1`, the inhibition was 5.98%.

Consider `c1cc(CNCCc2ccncc2)cc(-c2ccc(-c3nc4ccccc4[nH]3)s2)c1`, for which the inhibition was -0.99%.

`C[C@H](Cc1ccc(CCc2ccc(C[C@@H](C)NC[C@H](O)c3cccc(Cl)c3)cc2)cc1)NC[C@H](O)c1cccc(Cl)c1`: the inhibition was 58.5%.

Consider `Nc1nc(N)c2cc(Cc3ccc([N+](=O)[O-])cc3)cnc2n1`, for which the inhibition was -0.27%.

With `CCCc1ccc(NC(=O)c2ccc(CN3CCCN(CC4CCCCC4)CC3)cc2)cc1`, the inhibition is 5.46%.

In the case of `CN(CC(=O)Nc1ccc(F)c(F)c1F)c1ncnc2sc(-c3ccccc3)cc12`, the inhibition came to 2.74%.

Regarding `COc1cc2ccccc2cc1CNCCCCCCNCc1cc2ccccc2cc1OC`, the inhibition was found to be 5.15%.

`CN1CCN(Cc2c(O)ccc3c(=O)c(Oc4ccc(C(C)(C)C)cc4)c(C(F)(F)F)oc23)CC1`: the inhibition was 46.6%.

On to `Nc1ccc2[nH]cc(C3CCN(CC4CCC(NC(=O)/C=C/c5ccc(Cl)c(Cl)c5)CC4)CC3)c2n1` (stereo not given), for which the inhibition was -4.12%.

As for `O=C(N[C@H]1CCN(Cc2ccc(OCCN3CCCC3)c(Cl)c2)C1)c1ccc(Cl)c(Cl)c1`, the inhibition worked out at 6.8%.

For the compound `Cc1cccc2nc(-c3cccc(-c4cccc(CN5CCCC5CN)c4)c3)[nH]c12` (stereo not given), the inhibition was -2.17%.

For the compound `Cc1ccc(OC2CCN(c3ccc(C(=O)NC4CC4)cn3)CC2)cc1`, the inhibition was found to be 1.55%.

For `O=C(Nc1cccc(C(F)(F)F)c1)c1ccc(S(=O)(=O)NC2CCN(CC3CCCCC3)C2)cc1` (stereo not given), the inhibition worked out at 4.54%.

For the compound `Cc1cc(Oc2ccc(-n3ccnc3)cc2)nc(N2CCN(CCCN3CCCC3)CC2)n1`, the inhibition stood at 2.69%.

With `C[C@H](Cc1ccc(OCCCCCCOc2ccc(C[C@@H](C)NC(=O)[C@H](O)c3cccc(Cl)c3)cc2)cc1)NC[C@H](O)c1cccc(Cl)c1`, the inhibition turned out to be 4.7%.

`O=C(Nc1cccc(CN2CCCN(Cc3ccc(O)cc3)CC2)c1)c1cccc(C(F)(F)F)c1`: the inhibition was determined as 11.3%.

`CCOc1ccccc1NC(=O)C(Sc1nc(C)cc(C)c1C#N)c1ccccc1` (stereo not given): the inhibition stood at 6.45%.

`N#Cc1cccc(NC(=O)Nc2ccc(CC(=O)N3CCc4cc(Cl)c(N5CCN(C/C=C/c6ccccc6)CC5)cc43)cc2)c1`: the inhibition is 2.7%.

As for `Cc1cccc(CN2CCCC3(CCN(Cc4ccccc4O)C3)C2)c1` (stereo not given), the inhibition is -0.38%.
